According to PubChem BioAssay (Tox21):
Records with an inconclusive call do not appear. A number with no mark means an inactive call. The source made the active and inactive calls. Calls come from the whole dose curve; as a rule, active = well fitted inhibition curve with a large enough effect in the repeat runs; inconclusive = weak or mixed curves, or effect the other way; inactive = no such curve, though single readings can be large or run the other way.

target: Nuclear receptor subfamily 1 group I member 3 (Homo sapiens) (UniProt Q14994); assay: qHTS assay to identify small molecule antagonists of the constitutive androstane receptor (CAR) signaling pathway (AID 1224838); conditions: HepG2-CYP2B6-hCAR luciferase, CITCO-stimulated, 24 h; series mostly up to 92.4 µM; activity, negative = inhibition: at the top concentration;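 note: HepG2 cells stably expressing hCAR with CYP2B6 luciferase reporter stimulated by CITCO; nearly all actives have a fitted effect of over 40% in size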
Description: U.S. Tox21 Program National Center for Advancing Translational Sciences [NCATS] NIH Chemical Genomics Center [NCGC] U.S. Environmental Protection Agency [EPA] National Institutes of Environmental Health Sciences [NIEHS] National Toxicology Program [NTP] U.S. Food and Drug Administration [FDA] Tox21 Assay Overview: The constitutive androstane receptor (CAR) is a nuclear receptor which regulates multiple drug metabolizing enzymes (DMEs) and transporters. Activating CAR will generally increase the transcription and subsequent translation of CYP2B6 and CYP3A4. These two DMEs represent about 50% of the drug metabolizing potential in the body. When CAR is deactivated, the metabolizing potential in the body will decrease, subsequently increasing the toxicity in the body or lowering the therapeutic potential of a pro-drug. Recently, there have also been studies performed indicating CARs role in energy metabolism and cancer therapy. Therefore, inhibiting CARs activity could have a potential effect on diabetes and cancer. Identifying environmental toxins and compounds which modulate CAR, through the use of the Tox21 10K compound collection, will be an important step in determining the toxicity and potential therapeutic effects these factors will have on the human body.
Tox21 Assay Protocol Summary: A double-stable (hCAR and CYP2B6-2.2kb) transfected cell line, derived from human hepatoma (HepG2) cells, was utilized for the duration of the quantitative high-throughput screens. The HepG2-CYP2B6-hCAR cells suspended in DMEM culture medium supplemented with 10% FBS, 5 ug/mL blasticidin, 0.5 mg/mL geneticin, 100 U/mL penicillin and 100 ug/mL streptomycin were dispensed at 2500 cells/4 uL/well in 1536-well white solid bottom plates using a Multidrop Combi. After the assay plates were incubated at 37 C/5% CO2 for 4 hrs, 23 nL of compounds at 15 concentrations (from 5-48 columns) or positive control (from 1 to 4 columns) were transferred to the assay plates using a Pintool station. One uL of CITCO, was added using a Flying Reagent Dispenser to generate a final concentration of 50 nM CITCO inside each well. After a 24 hr incubation period at 37 C/5% CO2, four uL of ONE-Glo reagent was added into the assay plates using a Flying Reagent Dispenser. After a 30 min incubation period at room temperature, the luminescence intensity in the assay plates was measured using a ViewLux plate reader.
% is set by controls: 0 for no effect and ±100 for the full control effect; potency is the fitted concentration of half-maximal effect.

Nuclear receptor subfamily 1 group I member 3 (Homo sapiens), sequence (Q14994 whole entry, looked up): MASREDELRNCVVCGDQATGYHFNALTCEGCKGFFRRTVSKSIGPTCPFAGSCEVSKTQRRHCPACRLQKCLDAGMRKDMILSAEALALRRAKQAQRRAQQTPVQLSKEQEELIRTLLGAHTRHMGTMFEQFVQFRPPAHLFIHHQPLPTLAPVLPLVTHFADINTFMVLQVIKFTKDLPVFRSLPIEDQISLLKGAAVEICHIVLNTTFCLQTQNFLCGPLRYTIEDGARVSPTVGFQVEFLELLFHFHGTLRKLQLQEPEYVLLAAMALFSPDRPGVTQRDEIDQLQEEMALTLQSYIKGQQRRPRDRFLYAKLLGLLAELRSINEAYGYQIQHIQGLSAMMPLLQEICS

SMILES | activity, negative = inhibition | Potency
CC1CCC(C(C)(C)O)CC1 (stereo not given) | -12.1% | –
CCOC(=O)[C@H](C)O | 3.82% | –
O=C(O)C[C@H](O)C[C@H](O)/C=C/c1c(C2CC2)nc2ccccc2c1-c1ccc(F)cc1 | -27.1% [at 19 µM] | –
CSc1ccc(O)cc1C | -15.3% | –
CCCCCCCCCCCCN1CCCC1=O | 66.2% | –
COc1cccc(-c2ccc(/C=C\CN3CCCCCC3)cc2Cl)c1 | 22.7% | –
CC/C(=C(/c1ccc(O)cc1)c1ccc(OCCN(C)C)cc1)c1ccccc1 | – | 35.9 µM (active)
CCCCCCCCCCCCS(=O)(=O)Cl | -3.15% [at 19 µM] | –
C=C1CC[C@H]2O[C@]2(C)CC[C@@H]2[C@@H]1CC2(C)C | -16.2% | –
SC1CCCCC1 | -0.25% | –
CCOC=C(C(=O)OCC)C(=O)OCC | -9.02% | –
NCc1ccco1 | -8.24% | –
O=c1[nH]cccc1O | 29.6% | –
CCN(CC)c1ccc(N=Nc2ccccc2)cc1 | 77.4% | –
CCC1(C)C(=O)N(Cl)C(=O)N1Cl (stereo not given) | 3.34% | –
O=C(N[C@H](CO)[C@H](O)c1ccc([N+](=O)[O-])cc1)C(Cl)Cl | -0.723% | –
O=C1OC(=O)c2cc(-c3ccc4c(c3)C(=O)OC4=O)ccc21 | -6.27% | –
Nc1ccc(Oc2cccc(Oc3ccc(N)cc3)c2)cc1 | – | 1.37 µM (active)
C=CCc1cc(S(=O)(=O)c2ccc(O)c(CC=C)c2)ccc1O | 13.6% | –
O=C1OC2(c3ccccc31)c1ccc(O)c(Br)c1Oc1c2ccc(O)c1Br | -8.18% | –

SMILES | activity, negative = inhibition | Potency
O=c1cc[nH]cc1 | 4.15% | –
c1ccc2c(c1)-c1ccc3ccc4cccc5cc-2c1c3c45 | 309% [at 42.5 µM] | –
Cc1cc(C)c(O)c(C(C)(C)C)c1 | -4.58% | –
N#CCCOCCC#N | -0.576% | –
CCCCCc1ccc(O)cc1 | 83.2% | –
Clc1ccc2c(Cl)ccnc2c1 | 6.89% | –
CCCC(C)C=O (stereo not given) | -1.44% | –
ClC(c1ccccc1)(c1ccccc1)c1ccccc1 | 26.4% | –
CCOc1nc(F)cc2nc(S(=O)(=O)Nc3c(Cl)cccc3C(=O)OC)nn12 | 5.37% | –
CCNc1nc(NC(C)(C)C)nc(OC)n1 | 48% | –
c1ccc(-c2ccc(C(c3ccccc3)n3ccnc3)cc2)cc1 (stereo not given) | 78.6% [at 42.5 µM] | –
COc1cc(/C=C/C(=O)CC(=O)/C=C/c2ccc(O)c(OC)c2)ccc1O | – | 54.8 µM (active)
Nc1cc([N+](=O)[O-])ccc1Cl | 45.8% | –
CCC(C)(C)c1ccc(CC(C)CN2C[C@@H](C)O[C@@H](C)C2)cc1 (stereo not given in full) | 10.8% [at 42.5 µM] | –
NC(=O)c1ccccc1Cl | 16.2% | –
CCN(CC)c1ccc(C=O)c(O)c1 | 73.1% | –
[Cl][Dy]([Cl])[Cl] | -12.4% | –
CN(C[C@@H](CC[N+]12CCC(C3CCCCC3)(CC1)CC2)c1ccc(Cl)c(Cl)c1)C(=O)c1cc(C(F)(F)F)cc(C(F)(F)F)c1 | – | 54.5 µM (active)
CCCCCCCCSCc1cc(C)c(O)c(CSCCCCCCCC)c1 | 9.92% | –
C=Cc1ccncc1 | 2.15% | –
